Source: PubChem BioAssay (National Center for Advancing Translational Sciences (NCATS))
G9a block: qHTS Assay for Inhibitors of Histone Lysine Methyltransferase G9a; Potency, µM (top dose mostly 102 µM), without a hit: at the top dose activity, negative = inhibition, actives largely listed as inhibitors; 350,000 tested, 8.8% active; Histone-lysine N-methyltransferase EHMT2 (Homo sapiens), Q96KQ7; G9a H3K9 monomethylation, AlphaScreen, 2 h; further: on the % scale 0 is the no-effect control and ±100 the full control effect; nearly all actives have a fitted effect of over 75% in size
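Chemiluminescent proximity detection of H3K9 monomethylation, read after 10 min bead incubation in the dark. Reaction: 20 nM G9a, 500 nM biotin-H3K9 peptide, 20 uM SAM cofactor, 2 h, room temperature, following 15 min enzyme-compound preincubation.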
HP1b binding inh: HTS for Inhibitors of HP1-beta Chromodomain Interactions with Methylated Histone Tails; Potency, µM (doses to about 114 µM), for the others: at the highest dose activity change, negative = inhibition, usual class: inhibitors; 390,000 tested, 0.56% active; AlphaScreen HP1-beta / biotin-H3K9me3 peptide binding; Chromobox protein homolog 1 (Homo sapiens), P83916; AID 540317, 2011; further: nearly all actives have a fitted effect of over 70% in size
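HP1-beta protein (50 nM final) preincubated 30 min at room temperature with biotinylated H3(1-18)K9me3 peptide (50 nM) in PBS pH 7.4, 0.01% Tween-20, then compound added for 30 min. AlphaScreen streptavidin donor/nickel chelate acceptor beads (10 ug/mL final), 30 min dark, luminescence read.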
JMJD2A Tudor inh: qHTS Assay for Inhibitors of JMJD2A-Tudor Domain | AlphaScreen JMJD2A-Tudor / H3K4me3 peptide binding | Potency, µM (series often up to 114 µM), inactives show at the top dose activity change, negative = inhibition, hits mostly inhibitors | 390,000 tested, 4.4% active; further: on the % scale 0 is the no-effect control and ±100 the full control effect; nearly all actives have a fitted effect of over 50% in size
BAZ2B block: qHTS Assay for Inhibitors of BAZ2B. Bromodomain adjacent to zinc finger domain protein 2B (Homo sapiens), Q9UIF8. AlphaScreen BAZ2B-H3K14Ac peptide displacement. Potency, µM (titrated, usually from 114 µM), inactives show top-dose activity change, negative = inhibition, hits mostly inhibitors. 360,000 tested, 4.4% active. AID 504333, 2011; further: on the % scale 0 is the no-effect control and ±100 the full control effect; nearly all actives have a fitted effect of over 60% in size
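Inhibition is scored as reduced AlphaScreen emission. The BAZ2B/b-H3(5-23)K14Ac complex (50 nM each) in PBS pH 7.4, 0.01% Tween-20 meets compound (up to 110 uM) for 30 min at RT before bead addition.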
L3MBTL1 block: qHTS Assay for the Inhibitors of L3MBTL1; Lethal(3)malignant brain tumor-like protein 1 (Homo sapiens), Q9Y468; AlphaScreen L3MBTL1–H3K9me1 peptide binding; Potency, µM (highest dose often 57.1 µM), for inactives: top-dose activity, negative = inhibition, hits mostly inhibitors; 230,000 tested, 0.66% active; AID 485360, 2010; further: on the % scale 0 is the no-effect control and ±100 the full control effect; nearly all actives have a fitted effect of over 60% in size
Target sequence (Q9Y468 whole entry, looked up): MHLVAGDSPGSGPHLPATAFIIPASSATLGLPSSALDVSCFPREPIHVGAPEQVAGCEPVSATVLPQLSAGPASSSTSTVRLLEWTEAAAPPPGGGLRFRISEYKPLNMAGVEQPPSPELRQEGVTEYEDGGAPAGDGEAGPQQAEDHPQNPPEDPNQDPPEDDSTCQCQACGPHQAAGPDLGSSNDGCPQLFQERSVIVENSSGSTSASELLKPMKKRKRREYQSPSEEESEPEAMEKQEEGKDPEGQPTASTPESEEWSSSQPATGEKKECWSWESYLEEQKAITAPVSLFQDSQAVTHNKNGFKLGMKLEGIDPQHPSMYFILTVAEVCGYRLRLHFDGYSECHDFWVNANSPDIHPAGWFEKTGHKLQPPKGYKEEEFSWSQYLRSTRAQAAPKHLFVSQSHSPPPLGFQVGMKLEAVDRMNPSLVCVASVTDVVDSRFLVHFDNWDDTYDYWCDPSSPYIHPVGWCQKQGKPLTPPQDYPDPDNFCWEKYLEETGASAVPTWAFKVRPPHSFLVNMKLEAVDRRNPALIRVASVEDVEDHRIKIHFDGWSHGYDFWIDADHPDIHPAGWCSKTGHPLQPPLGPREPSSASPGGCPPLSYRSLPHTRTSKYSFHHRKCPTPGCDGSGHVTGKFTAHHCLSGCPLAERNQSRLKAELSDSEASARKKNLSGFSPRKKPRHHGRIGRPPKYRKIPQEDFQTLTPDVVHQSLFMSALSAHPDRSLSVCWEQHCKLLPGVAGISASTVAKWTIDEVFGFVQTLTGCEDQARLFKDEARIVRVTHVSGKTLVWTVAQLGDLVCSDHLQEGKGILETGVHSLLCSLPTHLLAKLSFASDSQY
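AlphaScreen proximity signal between nickel-chelate acceptor and streptavidin donor beads (final 10 ug/mL) reports binding of 50 nM L3MBTL1 to 75 nM biotin-H3 K9me1 peptide; complex incubated with compounds 30 min at room temperature; cefsulodin titration as control.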
Numbers without * were called inactive; ? = inconclusive; nt = no result shown; ! = a repeat was not active; [ ] = remark or other dose. This is a sample that favours compounds with a hit; in the whole collection about 11% have one here. The call rests on the fitted dose curve; in most records, active means well fitted inhibition curve with a large enough effect; inconclusive means small, poorly fitted or top-dose-only effect; inactive means no such curve, though single readings can be large or run the other way. Potency means the concentration at half of the fitted maximal effect.

SMILES | G9a block | HP1b binding inh | JMJD2A Tudor inh | BAZ2B block | L3MBTL1 block
COc1cccc(-n2c(=O)c3c(C)c(C)sc3n(CC(=O)Nc3ccccc3OC)c2=O)c1 | 3%[59 µM] | 41% | -2% | 3% | nt
CCN1CCN(C(c2cc(OC)c(OC)c(OC)c2)c2nnnn2C(C)C)CC1 (stereo unspecified) | ? | 39% | -27% | 50µM* | nt
O=C(O)[C@H](Cc1ccccc1)NC(=O)N1CCOCC1 | 50µM* | 20% | 0% | -6% | 8%
COCCCn1c(=O)c2sccc2n2c(CCCC(=O)Nc3cccc(C(F)(F)F)c3)nnc12 | -3%[59 µM] | 35% | 8% | -3% | nt
COc1ccccc1CNC(=O)c1cc(S(=O)(=O)N2CCCCCC2)cn1C | 0%[59 µM] | 27%[57 µM] | -22% | -16% | nt
COc1ccccc1CNCC(=O)N1CC(=O)Nc2ccccc21 | 10µM* | -8% | 20µM* | 50µM* | 7%
COC(=O)c1sc2nc(N3CCCCC3)c3c(c2c1N)CCCC3 | 45% | 49% | -15% | 8% | nt
O=C(CSc1nnc(C2CC2)n1-c1ccccc1)NCc1ccco1 | 79µM* | 22% | -20% | 14% | nt
FC(F)(F)c1ccccc1NC(=S)N/N=C1\CC2CC=CC12 (stereo unspecified) | 18µM* | ? | -37% | 71µM* | 46%
CN1CCN(CC#CCC(O)(c2ccccc2)C2CCCC2)CC1 (stereo unspecified) | 8.9µM* | 7% | -25% | ? | -4%
O=C1NN(c2ccccc2)C(=O)/C1=C\c1ccc2c(c1)OCO2 | 50µM* | 4% | ? | -25% | -4%
O=C(NC1CC1)C1CCN(c2ncccn2)CC1 | 21% | 1% | -6% | -1% | nt
COc1ccc(CNC(=O)COC(=O)c2cc(-c3ccco3)nc3ccccc23)cc1 | 10µM* | nt | nt | 50µM* | nt
COc1ccc(CNC(=O)c2cc(-c3ccc(C)c(C)c3)n[nH]2)cc1 | 6%[59 µM] | 50% | 10% | -9% | nt
CCOC(=O)c1ccc(NC(=O)c2nn(C)c3c2COc2ccccc2-3)cc1 | 14µM* | 17% | ? | ? | nt
Cc1cc2nc3c(=O)[nH]c(=O)nc-3n(CC(O)C(O)C(O)CO)c2cc1C (stereo unspecified) | 6.3µM* | nt | nt | nt | nt
CC(=O)Nc1ccc(NC(=O)C2CCN(S(=O)(=O)c3ccc4c(c3)CCCC(=O)N4)CC2)cc1 | 4%[59 µM] | 41% | -6% | 8%[57.1 µM] | nt
C=CC(=O)NC(NC(=O)C=C)c1ccccc1F | 7% | 19% | -8% | 6% | 2%
O=C(NCCn1ccc2ccccc21)c1ccc(Cl)cc1 | -4%[59 µM] | 15% | -2% | 9% | nt
CC(=O)N1c2ccc(S(=O)(=O)NCCC(=O)Nc3ccc(Br)c(C)c3)cc2CC1C (stereo unspecified) | 0%[59 µM] | 26% | -15% | -12% | nt
O=C(O)c1ccc(CNC(=S)Nc2ccccc2)cc1 | -46% | 45% | 3% | -18% | 4%
O=C(Nc1ccc2nc(-c3ccc4nc[nH]c4c3)[nH]c2c1)c1cccs1 | 22µM* | ? | -35%[57.1 µM] | -28% | 10%
CCOC(=O)NC(=O)/C(C#N)=C(/C)N(C)C | 0% | 39% | -6% | -5% | 35%
CC(C)Cc1nnc(NC(=O)CN2C(=O)NC3(CC(C)CC(C)(C)C3)C2=O)s1 (stereo unspecified) | 45µM* | 24% | -11% | 2% | 7%
CNC1CCc2cc(OC)c(OC)c(OC)c2-c2ccc(OC)c(=O)cc21 (stereo unspecified) | -18%[12.7 µM] | nt | nt | nt | nt
SMILES | G9a block | HP1b binding inh | JMJD2A Tudor inh | BAZ2B block | L3MBTL1 block
COc1ccccc1NC(=O)CCS(=O)(=O)c1ccc2nc(C)sc2c1 | -2%[59 µM] | 33% | 11% | -1% | nt
CCC(=O)Nc1ccc2ccccc2c1 | 1%[59 µM] | 18% | 7% | -4% | 7%
Cc1ccc(NC(=O)CN2CCN(C)CC2)cc1S(=O)(=O)N1CCOCC1 | ? | 23% | -16% | -3% | 5%
Cc1ccc(NN=C2c3ccccc3-c3ccccc32)cc1 | 8.9µM* | ? | 56µM* | ? | -4%
Cc1ccc(-n2c(O)c(C=Nc3ccccc3-c3n[nH]c(=S)[nH]c3=O)c3ccccc3c2=O)c(C)c1 | ? | ? | 45µM* | 40µM* | -11%
COc1cccc(N2CCN(c3ncnc4onc(-c5ccc(F)cc5)c34)CC2)c1 | 1%[59 µM] | 36% | -20% | 7%[57.1 µM] | nt
O=C(Nc1ccc2nc(-c3ccco3)[nH]c2c1)c1cccs1 | 14µM* | 17% | -16% | ? | -11%
COc1nc(-c2ccc(Cl)cc2)ccc1-c1noc(-c2ccco2)n1 | 2.8µM* | 16% | -1% | -21% | nt
CCCOC(=O)c1c(-c2ccc(C)cc2C)csc1NC(=O)C1C2CCC(O2)C1C(=O)O (stereo unspecified) | 13µM* | ? | 71µM* | -6% | 3%
O=S(=O)(NCc1ccc(Cl)cc1)c1ccc(Cl)nc1 | 71%[59 µM] | 37% | 14% | -31% | 7%
CCOc1ccc(NC(=O)CCS(=O)(=O)c2cc3c4c(c2)CCN4C(=O)CC3)cc1 | -31%[59 µM] | 17% | -7% | -9% | nt
COc1ccc2sc(N(CCN(C)C)C(=O)c3ccc4ccccc4c3)nc2c1 | 40µM* | -14%[57 µM] | 40µM* | ? | nt
Cn1c(CCNC(=O)c2ccco2)nc2cc(NC(=O)c3ccco3)ccc21 | 14µM* | 43% | 3% | -7% | -2%
COc1ccc(OC)c(NC(=O)NC2(C(F)(F)F)Oc3ccccc3O2)c1 | 7.9µM* | 14% | -18% | -2% | -15%
COc1cccc(N2CCN(C(=O)c3nc(-c4ccc(Cl)cc4)n4c3CCCCC4)CC2)c1 | 18µM* | ? | 40µM* | 28µM* | nt
CCC/C(=N/Nc1ccc(Cl)cc1)c1cnnc(-c2ccccc2)n1 | nt | 47% | -14% | nt | nt
CCCn1c(N)c(C(=O)CN(C)CC(=O)Nc2ccc(C)cc2)c(=O)[nH]c1=O | 45µM* | 33% | 22µM* | 9% | -5%
COc1ccc(-c2cc(C3C4C=CCCC4(C)C(=O)N3Cc3ccccc3)ccc2F)cc1 (stereo unspecified) | nt | 15% | -21% | nt | nt
CCOC(=O)c1c(-c2ccccc2)oc2ccc(O)c(CN3CCCC3)c12 | 45µM* | 10% | -11% | -30% | 2%
